{"source": "PubChem BioAssay (NCATS)", "note": "Inconclusive results are not listed. Unmarked numbers belong to inactive results. The source made the active and inactive calls. Calls follow the shape of the dose curve; as a rule, active = well fitted inhibition curve with a large enough effect; inconclusive = small, poorly fitted or top-dose-only effect; inactive = flat fitted curve, though single readings scatter. Where a SMILES comes first, the peptide text is derived from it. [ ]: non-standard residue; d: D form. ξ: configuration not given here. ξTyr(βOH) = NC(C(=O)O)C(O)c1ccc(O)cc1", "data": [{"molecular_target": "Glutathione peroxidase 1 (Homo sapiens) (UniProt P07203)", "sequence (P07203 whole entry, looked up)": "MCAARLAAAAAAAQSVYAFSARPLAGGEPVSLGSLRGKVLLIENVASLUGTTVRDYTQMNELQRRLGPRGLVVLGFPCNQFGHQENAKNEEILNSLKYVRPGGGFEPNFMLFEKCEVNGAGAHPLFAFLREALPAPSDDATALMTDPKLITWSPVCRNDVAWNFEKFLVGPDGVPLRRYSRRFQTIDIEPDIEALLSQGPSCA", "assay": "Primary qHTS Assay for Inhibitors of Recombinant Selenoprotein Glutathione Peroxidase 1 (GPX1) (AID 1845191); also: nearly all actives have a fitted effect of over 65% in size", "conditions": "recombinant GPX1, GR-coupled NADPH fluorescence, 15 min; series mostly up to 27.7 µM; activity, negative = inhibition: at the top concentration", "source_text": "Assay Provider: Elias S.J. Arner MD PhD.\nDepartment of Medical Biochemistry and Biophysics\nKarolinska Institutet, Solna, Stockholm, Sweden\nSelenoprotein glutathione peroxidases (GPX), like the ubiquitously expressed GPX1 and the ferroptosis modulator GPX4, enact their antioxidant activities by reducing hydroperoxides using glutathione. […] GPX1 and GPX4 inhibitors have thus shown promise as anti-cancer agents. Existing inhibitors are often promiscuous, or modulate GPX activity only indirectly, so novel direct inhibitors identified through screening against GPX1 and GPX4 could be valuable. Here, we developed optimized glutathione reductase (GR)-coupled GPX assays for the biochemical high-throughput screen (HTS) of almost 12,000 compounds with known mechanisms of action. Initial hits were triaged using a GR counter-screen, assessed for isoform specificity using a separate GPX2 assay, and were assessed for general selenocysteine-targeting activity using a thioredoxin reductase (TXNRD1) assay. With this suite of assays, we identified novel GPX1/GPX2- and GPX4-specific inhibitors and can here present a validated pipeline for future discovery research for selenoprotein-targeting agents.\nSEQUENCE No. (e.g., 1, 2, 3, etc.); […] (e.g., Cells, Incubation, Reagent, etc.); VALUE; DESCRIPTION.\n1; Reagent 1; 3 uL; GPx1 enzyme or no enzyme control in 1536-well, black, solid Greiner assay plate.\n2; Compound; 25 nL; Kalypsis pin tool (Wako USA) equipped with a 1536-well pin head.\n3; Incubation; 30 min; room temperature.\n4; Reagent 2; 1 uL; 10 nM GPX1, 1 mM GSH, 0.5 mM CHP, 0.5 mM NADPH, 100 nM GR, 0.01% BSA substrate\n5; Detection; Fluorescence; ViewLux microplate reader, excitation 340 nm and emission 450 nm.\n6; Incubation; 15 min; room temperature.\n7; Detection; Fluorescence; ViewLux microplate reader, excitation 340 nm and emission 450 nm.\nNOTES (numbers refer to Sequence numbers above)\n1. 3 uL of 16.66 nM GPX1 and 0.016% BSA in assay buffer (50 mM Tris-HCl, 2 mM EDTA (pH 7.5), 150 mM NaCl) was added to columns 3-48 of 1536-well assay plates using a BioRAPTR Flying Reagent Dispenser (Let's Go Robotics (LGR), Carlsbad, CA). A no-enzyme control (0.01% BSA in TES assay buffer) was added to columns 1-2.\n2. 25 nL of test compounds and DMSO controls were added to each well with a pin tool (Kalypsys).\n3. The assay plates were incubated for 30 minutes at room temperature.\n4. 1 uL of master mix (500 nM glutathione reductase (GR), 5 mM reduced glutathione (GSH), 2.5 mM NADPH in assay buffer) was added. 1 uL of cumene hydroperoxide (CHP) ([2.5 mM] in 50% EtOH) was then added within 5 minutes to initiate the reaction. Final concentrations were: 10 nM GPX1, 1 mM GSH, 0.5 mM CHP, 0.5 mM NADPH, 100 nM GR, 0.01% BSA.\n5. Initial fluorescence readout (t=0) at 340/450 nm was measured using a ViewLux multimodal detector (PerkinElmer, Waltham, MA).\n7. Endpoint fluorescence readout (t=15) at 340/450 nm was measured 15 min after room temperature incubation.", "values": [{"smiles": "C=C(C)[C@@H]1CC[C@]2(CO)CC[C@]3(C)[C@H](CC[C@@H]4[C@@]5(C)CC[C@H](O)C(C)(C)[C@@H]5CC[C@]43C)[C@@H]12", "outcome": "inactive"}, {"smiles": "Nc1ncnc2c1ncn2[C@H]1O[C@@H](C(=O)N2CCN(CC(=O)Nc3cccc4c3CNC4=O)CC2)[C@H](O)[C@@H]1O", "outcome": "inactive [at 48.8 µM]"}, {"smiles": "CNC(=O)c1ccc2c(c1)CCO[C@H]2CCN1CCN(c2ccc(C(N)=O)cc2)CC1", "outcome": "inactive [at 48.8 µM]"}, {"smiles": "COc1ccc2[nH]c(S(=O)Cc3ncc(C)c(OC)c3C)nc2c1", "note": "(stereo not given)", "outcome": "inactive [at 48.8 µM]"}, {"smiles": "CC1OC(O[C@@H]2[C@@H](O)[C@H](OC(=O)[C@]34CCC(C)(C)C[C@H]3C3=CCC5[C@@]6(C)CC[C@H](O[C@@H]7O[C@H](C(=O)O)[C@@H](O)[C@H](O[C@@H]8OC[C@@H](O)[C@H](O)[C@H]8O)[C@H]7O[C@@H]7O[C@H](CO)[C@H](O)[C@H](O)[C@H]7O)[C@@](C)(C=O)C6CC[C@@]5(C)[C@]3(C)C[C@H]4O)O[C@H](C)[C@@H]2OC2OC(C)C(OC3OCC(O)C(O)C3O)C(O)C2O)C(O)C(O)C1O", "note": "(stereo not given in full)", "outcome": "inactive [at 9.52 µM]"}, {"smiles": "C=C1C(O)CCC2(C)CC3(OC)OC(=O)C(C)=C3CC12", "note": "(stereo not given)", "activity, negative = inhibition": "-0.808% [at 48.8 µM]"}, {"smiles": "CC(=O)OC1C(O)/C(C)=C\\C2C(OC(=O)c3ccccc3)C(C)CC2(OC(C)=O)C(OC(C)=O)C(C)/C=C/C(C)(C)C1OC(C)=O", "note": "(stereo not given)", "outcome": "inactive [at 15.3 µM]"}, {"smiles": "C=CC(C)(CC/C=C(\\C)C(=O)OC[C@H]1O[C@@H](OC(C)(C=C)CC/C=C(\\C)C(=O)O[C@H]2[C@H](O)[C@@H](O)[C@H](OC(C)(C=C)CC/C=C(\\C)C(=O)O)O[C@@H]2CO)[C@H](O)[C@@H](O)[C@@H]1O)O[C@@H]1O[C@H](CO)[C@@H](O)[C@H](O)[C@H]1O", "note": "(stereo not given in full)", "outcome": "inactive [at 15.3 µM]"}, {"smiles": "C=C1C(=O)OC2CC(COC(=O)C(C)C)=C(C(C)CCCOC(C)=O)[C@@H](OC(C)=O)C12", "note": "(stereo not given in full)", "outcome": "inactive"}, {"smiles": "C=C(C(=O)O)[C@@H]1CC[C@@]2(C)CCC[C@@](C)(O)[C@@H]2C1", "activity, negative = inhibition": "-13.7% [at 48.8 µM]"}, {"smiles": "CC1(C)CC=C(C#Cc2ccccc2)c2cc(/C=C/c3ccc(C(=O)O)cc3)ccc21", "activity, negative = inhibition": "-29% [at 48.8 µM]"}, {"smiles": "CC1=CC(=O)CC(C)(C)C1CCC(C)O[C@@H]1O[C@H](CO)[C@@H](O)[C@H](O)[C@H]1O", "note": "(stereo not given in full)", "outcome": "inactive"}, {"smiles": "C/C=C(\\C)C(=O)OCC1OC(OCC2OC(OC3(CO)OC(CO)C(O)C3O)C(O)C(O)C2O)C(O)C(O)C1O", "note": "(stereo not given)", "activity, negative = inhibition": "-8.87% [at 15.3 µM]"}, {"smiles": "CC(C)=C1C[C@@]2(C)C(=CC1=O)CC[C@@H](O)[C@@H]2C", "activity, negative = inhibition": "-14.6% [at 48.8 µM]"}, {"smiles": "COC(=O)c1c(CC=C(C)C)c(OC2OC(CO)C(O)C(O)C2O)c2ccccc2c1OC1OC(CO)C(O)C(O)C1O", "note": "(stereo not given)", "outcome": "inactive [at 15.3 µM]"}, {"smiles": "CC(C)C1NC(=O)CNC(=O)C2CCCN2C(=O)C(Cc2c[nH]c3ccccc23)NC(=O)CNC(=O)C(C(O)c2ccc(O)cc2)NC(=O)CNC1=O", "note": "(stereo not given) (cyclo(G[ξTyr(βOH)]GWPGV); configuration not given here)", "activity, negative = inhibition": "1.68% [at 15.3 µM]"}, {"smiles": "CCC12CCCN3CCc4c(n(c5ccccc45)C(O)C1)C32", "note": "(stereo not given)", "activity, negative = inhibition": "3.03% [at 48.8 µM]"}, {"smiles": "O=[N+]([O-])c1cc(Cl)ccc1S(=O)(=O)N1CCN(Cc2ccccc2)CC1", "activity, negative = inhibition": "-20.1% [at 48.8 µM]"}, {"smiles": "O=C(O)c1ccc(NC(=O)[C@H](CC2CCCC2)n2cnc(C(F)(F)F)c2)nc1", "outcome": "inactive [at 48.8 µM]"}, {"smiles": "CCC(C)C1NC(=O)C2C(C)CCN2C(=O)C(CC(O)CO)OC(=O)CCNC(=O)C(C)N(C)C(=O)C(C(C)C)N(C)C1=O", "note": "(stereo not given)", "activity, negative = inhibition": "-14.9% [at 15.3 µM]"}, {"smiles": "C/C=C/C=C/[C@@H]1O[C@](O)([C@H](CC)C(=O)NC/C=C/C=C(\\C)[C@@H](OC)[C@@H](C)[C@@H]2O[C@H](/C=C/C=C/C=C(\\C)C(=O)c3c(O)ccn(C)c3=O)[C@H](O)[C@@H]2O)[C@H](O)[C@H](O)C1(C)C", "outcome": "inactive [at 15.3 µM]"}, {"smiles": "CC1C(O)C(O)C2C(C(=O)OCCc3ccc(O)cc3)=COC(O[C@@H]3O[C@H](CO)[C@@H](O)[C@H](O)[C@H]3O)C12", "note": "(stereo not given in full)", "activity, negative = inhibition": "-4.65%"}, {"smiles": "CC[C@@H](C)[C@H](N)C(=O)N1Cc2ccccc2C1", "activity, negative = inhibition": "-17.3% [at 48.8 µM]"}, {"smiles": "C/C(=C\\C1CCC(C)C2CCC3(C)OC123)C(=O)O", "note": "(stereo not given)", "outcome": "inactive [at 48.8 µM]"}, {"smiles": "C=C1CC[C@@]2(OC1)O[C@H]1CC3[C@@H]4CC=C5C[C@H](O[C@H]6OC[C@@H](O)C(O)[C@@H]6O[C@@H]6O[C@@H](C)[C@H](O)[C@@H](O[C@@H]7O[C@H](CO)[C@@H](O)[C@H](O)[C@H]7O)[C@H]6O)C[C@@H](O)[C@]5(C)C4CC[C@]3(C)[C@H]1[C@@H]2C", "note": "(stereo not given in full)", "activity, negative = inhibition": "-9.14% [at 15.3 µM]"}, {"smiles": "Cc1c(O)cc2c(c1O)COC1(O)CCCOC21", "note": "(stereo not given)", "activity, negative = inhibition": "-10.7% [at 48.8 µM]"}, {"smiles": "C=C(COC(=O)CC(C)C)C1Cc2cc(C(C)=O)ccc2O1", "note": "(stereo not given)", "activity, negative = inhibition": "0.0599% [at 48.8 µM]"}, {"smiles": "O=C(OC[C@H]1O[C@@H](Oc2ccccc2COC(=O)C2(O)C=CCCC2O)[C@H](O)[C@@H](O)[C@@H]1O)c1ccccc1", "note": "(stereo not given in full)", "activity, negative = inhibition": "-16.1%"}, {"smiles": "OC[C@H]1O[C@@H](Oc2cc(O)cc(-c3cc4ccc(O[C@@H]5O[C@H](CO)[C@@H](O)[C@H](O)[C@H]5O)cc4o3)c2)[C@H](O)[C@@H](O)[C@@H]1O", "outcome": "inactive"}, {"smiles": "COC1OC(O)C2(CCC3(O2)C(C)CC2OC(=O)C4(C)CCCC3(C)C24)C1O", "note": "(stereo not given)", "activity, negative = inhibition": "-4.83%"}, {"smiles": "COc1ccc(N2CCN(CCCNC(=O)Cn3c(=O)c4cccn4c4c(C)ccnc43)CC2)cc1", "outcome": "inactive [at 48.8 µM]"}, {"smiles": "C[C@]1(OC(=O)/C=C/c2ccccc2)C[C@@H](O)[C@]2(O)C=CO[C@@H](O[C@@H]3O[C@H](CO)[C@@H](O)[C@H](O)[C@H]3O)[C@@H]21", "activity, negative = inhibition": "-14%"}, {"smiles": "COc1cc(C(=O)OC[C@H]2O[C@@H](OC(C)(C)C(=O)O)[C@H](O)[C@@H](O)[C@@H]2O)cc(OC)c1O", "outcome": "inactive"}, {"smiles": "O=C(N[C@H](Cc1ccccc1)C(=O)O)c1sc2cc(F)ccc2c1Cl", "activity, negative = inhibition": "-5.98% [at 48.8 µM]"}, {"smiles": "CC1(C)O[C@H]2CC(=O)OC[C@@]23C1=C(O)C(=O)[C@]1(C)C3CC[C@@]2(C)[C@H](c3ccoc3)OC(=O)[C@H]3O[C@]321", "note": "(stereo not given in full)", "outcome": "inactive"}, {"smiles": "C=C(C)C1CCC2(C(=O)OC3OC(COC4OC(CO)C(O)C(O)C4O)C(OC4OC(C)C(O)C(O)C4O)C(O)C3O)CCC3(C(=O)O)C(CCC4C5(C)CCC(=O)C(C)(C)C5CCC43C)C12", "note": "(stereo not given)", "outcome": "inactive [at 15.3 µM]"}, {"smiles": "C[C@@H]1CCC2C(C)(C)[C@H](O)[C@H](O)C[C@]2(C)[C@@]12Cc1c(O)cc3c(c1O2)CN(CCCC(=O)O)C3=O", "note": "(stereo not given in full)", "activity, negative = inhibition": "-7.47%"}, {"smiles": "C=C(CCO)C(=O)OCC1OCC(OC(=O)C(=C)CCO[C@@H]2O[C@H](CO)[C@@H](O)[C@H](O)[C@H]2O)C(O)C1O", "note": "(stereo not given in full)", "activity, negative = inhibition": "-0.884%"}, {"smiles": "O=C(O)CCc1ccc(NCc2cccc3c2CCCN3CCOc2ccccc2)cc1F", "activity, negative = inhibition": "-22% [at 48.8 µM]"}, {"smiles": "COc1c2cc(c(O[C@@H]3O[C@H](CO)[C@@H](O)[C@H](O)[C@H]3O)c1OC)CCCCC(O)CCc1ccc(O)c-2c1", "note": "(stereo not given in full)", "outcome": "inactive"}]}]}
